Inconclusive results are not listed. Active and inactive are the calls of the source. Calls follow the shape of the dose curve; as a rule, active = well fitted activation curve with a large enough effect in the signal ratio in the repeat runs (not every such curve was filed as active); inconclusive = weak or mixed curves; inactive = flat fitted curve, though single readings scatter; the % refers to the signal ratio.
assay: qHTS assay to identify small molecule agonists of the TGF-beta/Smad signaling pathway (AID 1346859); conditions: SBE-bla HEK293T, TGF-beta/Smad beta-lactamase reporter, 5 h; series mostly up to 76.8 µM; activation: at the top concentration
From the text: U.S. Tox21 Program National Center for Advancing Translational Sciences [NCATS] NIH Chemical Genomics Center [NCGC] U.S. Environmental Protection Agency [EPA] National Institutes of Environmental Health Sciences [NIEHS] National Toxicology Program [NTP] U.S. Food and Drug Administration [FDA] Tox21 Assay Overview: Transforming growth factor beta (TGF-beta) superfamily consists of a large number of structurally related dimeric proteins that act as hormones or local mediators in regulating a wide range of biological functions. This superfamily includes TGF-betas themselves, the bone morphogenetic proteins (BMPs) and the activins. These ligands induce oligomerization of serine/threonine receptor kinases and phosphorylate the cytoplasmic signaling molecules of Smad protein family. CellSensor SBE-bla HEK 293T cell line (Life Technologies, Carlsbad, CA), responsive to TGF-beta was used to screen Tox21 10K compound library for identification of agonists/antagonists of the Smad signaling pathway. This cell line contains a beta-lactamase reporter gene under control of the Smad binding element (SBE) stably integrated into HEK 293T cells.
Tox21 Assay Protocol Summary: SBE-bla HEK 293T cells were dispensed at 4,000/well in 6 uL of assay medium into black wall/clear-bottom 1536-well plates using a Multidrop Combi (ThermoFisher Scientific, Waltham, MA) dispenser. After the assay plates were incubated at 37 C and 5% CO2 for an overnight, 23 nL of compounds dissolved in DMSO, positive controls or DMSO only was transferred to the assay plate by a Pintool station (Kalypsys, San Diego, CA). The assay plates were incubated at 37 C and 5% CO2 for 5 hr. One uL of LiveBLAzer B/G FRET substrate (Life Technologies) was added using a Flying Reagent Dispenser (Aurora Discovery, San Diego, CA) and the plates were incubated at room temperature for 2 hr. Fluorescence intensity (405 nm excitation, 460 nm and 530 nm emissions) was measured using an Envision plate reader (PerkinElmer, Shelton, CT).
% is scaled to controls: 0 for no effect and ±100 for the full control effect.

Row | Structure (SMILES) | activation | outcome
1 | OCCOc1ccc(OCCO)cc1 | 1.72% (inactive) | 
2 | C=CCOCC(CC)(CO)COCC=C | 1.87% (inactive) | 
3 | O=Cc1cccc([N+](=O)[O-])c1 | 0.212% (inactive) | 
4 | NC(=O)c1ccc(N)cc1 | -0.0519% (inactive) | 
5 | O=[N+]([O-])c1ccc(F)cc1F | 1.11% (inactive) | 
6 | CCCCCOC(=O)CCCCC | -0.698% (inactive) | 
7 | CCOC(=O)CC(C)=O | 2.33% (inactive) | 
8 | N#Cc1ccc(C2CCCc3cncn32)cc1 (stereo not given) | 0.785% [at 35.3 µM] (inactive) | 
9 | Nc1nc2c(ncn2COC(CO)CO)c(=O)[nH]1 | 4.28% [at 35.3 µM] (inactive) | 
10 | CCCN(CCC)CCc1cccc2c1CC(=O)N2 | 1.13% [at 35.3 µM] (inactive) | 
11 | CCCCCSCCCCC | 1.81% (inactive) | 
12 | N[C@H](C(=O)O)c1ccc(O)cc1 | -1.41% [at 15.8 µM] (inactive) | 
13 | CC(=O)OC/C=C(\C)CC/C=C(\C)CCC=C(C)C |  | inactive
14 | CCC(=O)OC(C)c1ccccc1 (stereo not given) | -0.423% (inactive) | 
15 | CC(C)(CC(=O)O)C(=O)O | 1.76% (inactive) | 
16 | CN1N=C(C(N)=O)CCC1=O | 3.25% [at 35.3 µM] (inactive) | 
17 | CCN(CC)CCOCCOC(=O)C1(c2ccccc2)CCCC1 | -0.246% [at 35.3 µM] (inactive) | 
18 | N=c1nc(N2CCCCC2)cc(N)n1O | -0.123% [at 35.3 µM] (inactive) | 
19 | N[C@H]1CN(c2c(F)cc3c(=O)c(C(=O)O)cn(C4C[C@H]4F)c3c2Cl)CC12CC2 (stereo not given in full) | -2.58% [at 35.3 µM] (inactive) | 
20 | CCCCCCCCS(=O)(=O)Cl | -0.0683% (inactive) | 

Row | Structure (SMILES) | activation | outcome
21 | CCC(C)C1CCCCC1=O (stereo not given) | 1.05% (inactive) | 
22 | COc1cc(C(=O)N2CCCCCCC2)cc(OC)c1OC | -1.86% [at 35.3 µM] (inactive) | 
23 | CCC=O | 5.15% (inactive) | 
24 | Cc1ccc(Cl)cc1Cl | -0.615% (inactive) | 
25 | CC(C)(C)NCCNC(C)(C)C | -0.406% (inactive) | 
26 | Cc1cccc(C)c1NC(=O)C(C)N (stereo not given) | -0.384% [at 35.3 µM] (inactive) | 
27 | FC1(F)C(F)(F)C(F)(F)C2(F)C(F)(F)C(F)(F)C(F)(F)C(F)(F)C2(F)C1(F)F (stereo not given) | -1.78% [at 35.3 µM] (inactive) | 
28 | C[C@H](NC(CCc1ccccc1)C(=O)O)C(=O)N1CCC[C@H]1C(=O)O (stereo not given in full) | 6.38% [at 35.3 µM] (inactive) | 
29 | O=c1n(CCO)c(=O)n(CCO)c(=O)n1CCO |  | inactive
30 | C/C=C(\C)C#N | -5.25% (inactive) | 
31 | C1CN(CCOCCN2CCOCC2)CCO1 | 2.17% (inactive) | 
32 | CCCCCCOC(=O)CCCCC(=O)OCCCCCC | -4% (inactive) | 
33 | CN1C(=O)N(C)C(O)C1O (stereo not given) | -3.14% (inactive) | 
34 | NCCc1cnc[nH]1 | 0.896% [at 35.3 µM] (inactive) | 
35 | Cc1c(NC(C)C)c(=O)n(-c2ccccc2)n1C | 0.212% [at 35.3 µM] (inactive) | 
36 | Cc1c(O)cccc1O | -1.57% (inactive) | 
37 | COC(=O)c1cc(C(=O)OC)cc(S(=O)(=O)O)c1 | 0.853% (inactive) | 
38 | CN1CCCC1 | 1.18% (inactive) | 
39 | CCCCCCCCCCCC | -0.16% (inactive) | 
40 | CC(C[N+](C)(C)C)OC(N)=O (stereo not given) | 3.19% [at 35.3 µM] (inactive) | 
